In PubChem BioAssay (NCI):
Values joined by “and” are separate entries in the source; they are usually repeats but may differ in a detail not shown here. Equal values may be shown once. This is part of a sample that, as a whole, favours compounds with a hit. Of some 83,000 tested, about 20% had one in any assay.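 Activity criterion: percent growth below 10, measured after cells in 96-well plates were exposed to a single compound concentration for 48 hours.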 A number with no mark means an inactive call. Active and inactive are the calls of the source.

These compounds were tested on MDA-MB-468 breast (assay: NCI-60 one-dose screen, 48 h (100 = growth as untreated, 0 = no growth, -100 = all killed)). Conditions: 10 µM unless noted.

Row | SMILES | growth
1 | O=C(O)CCCCCCCCCCN1C(=O)/C(=C2/C(=O)N(CC(=O)O)c3ccc(Br)cc32)SC1=S | 102%
2 | CNc1ncc(-c2ccc(C(F)(F)F)cc2)c(NC2CCCCCC2)n1 | 74.9%
3 | O=C(Nc1ccc(-n2ccc3c(NC(=O)c4ccccc4)ncnc32)cc1)Nc1ccc(Cl)c(C(F)(F)F)c1 | -56.3% (active)
4 | O=[N+]([O-])CC(c1ccccc1)c1c[nH]c2ccccc12 (stereo not given) | 22.7%
5 | CC(C)Cc1nc(Nc2ccccc2)[nH]c(=O)c1C#N | 14.5%
6 | C/C=C1\SC(=S)NC1=O | 114%
7 | CC(=O)Nc1ccc(O)c(C)c1 | 111%
8 | CCOc1nc(-c2ccccc2)cc2c(O)c(C(=O)N/N=C/c3ccccc3)[nH]c(=O)c12 | 105%
9 | CCOc1ccc([C@@H]2[C@@H](Oc3ccccc3)C(=O)N2c2cc(OC)c(OC)c(OC)c2)cc1 | 29.4%
10 | O=C(NCc1ccco1)C1CCN(S(=O)(=O)c2ccc(Cl)cc2)CC1 | 56.2%
11 | C=C(C)[C@@H]1CC[C@]2(C=NCCCNCCCCNCCCN)CC[C@]3(C)[C@H](CC[C@@H]4[C@@]5(C)CCCNC(C)(C)[C@@H]5CC[C@]43C)[C@@H]12 | 98.5%
12 | CC(=O)O[C@H]1[C@H](CC#CC#CC[C@@H]2C[C@]3(C)[C@H]4CC=C5[C@H]6[C@@H](C)[C@H](C)CC[C@]6(C(=O)NCCCCCCCCN)CC[C@@]5(C)[C@]4(C)CC[C@H]3C(C)(C)[C@H]2OC(C)=O)C[C@]2(C)[C@H]3CC=C4[C@H]5[C@@H](C)[C@H](C)CC[C@]5(C(=O)NCCCCCCCCN)CC[C@@]4(C)[C@]3(C)CC[C@H]2C1(C)C | 73.5%
13 | COC1=CC(c2ccc[nH]2)=N/C1=C\c1[nH]c(C)c(CCCn2cc(CCCCCCCCC[C@@H]3Cc4cc(O)ccc4C4CC[C@]5(C)[C@@H](O)CC[C@H]5C43)nn2)c1C (stereo not given in full) | 30.1%
14 | N=C(N)c1ccc(-c2ccc(-c3cc(Cl)cc(Cl)c3)o2)o1 | -69.1% (active)
15 | O=C(NCCn1ccnc1)c1ccc(-c2nc3ccc4[nH]ncc4c3c3c2CCCC3)cc1 | 10.1%
16 | Cc1ccc2c(N/N=C\c3ccco3)cc(C)nc2n1 | 70.2%
17 | CC1CC2Oc3ccc(Cl)cc3C(=O)N2O1 (stereo not given) | 94.5%
18 | CN1C(=O)/C(=C/c2ccc(C(=O)Nc3ncc(Cc4cccc(C(F)(F)F)c4)s3)cc2)SC1=S | -2.76% (active)
19 | COC(=O)/C=C1\SC(=Nc2cccc(OC)c2)N(CCc2c[nH]c3ccccc23)C1=O | 64%
20 | COc1nc(N(C)O)nc(N(C)O)n1 | 29.4%

Row | SMILES | growth
21 | O=c1oc2ccccc2cc1-c1csc(N/N=C/c2cc3ccccc3nc2Cl)n1 | 105%
22 | CC1=NN(c2cccc(Cl)c2)C(=O)/C1=C\c1cn(CC(O)CN2CCCCC2)c2ccccc12 (stereo not given) | 23.7%
23 | COc1cc(/C=C/c2ccccc2)cc(OC)c1 | 103%
24 | COc1cc(C(C)c2ccc3c(ccn3C)c2)cc(OC)c1OC (stereo not given) | 51.9%
25 | CS(=O)CC1=NC(=N)N=C1CS(C)=O (stereo not given) | 88.5%
26 | COc1cc2ncnc(Nc3ccc(C(=O)/C=C/c4ccc(C(F)(F)F)cc4F)cc3)c2cc1OC | 107%
27 | CCC(N)(C(=O)O)c1ccc(F)cc1 (stereo not given) | 105%
28 | N#CCNC(=O)c1ccc(-c2ccnc(Nc3ccc(N4CCOCC4)cc3)n2)cc1 | 9.99% (active)
29 | O=C(Cn1cc(COc2ncnc3c2cnn3-c2ccccc2)nn1)Nc1ccccn1 | 97.7%
30 | CCN(CC)c1nc(SCc2ccccc2Cl)ncc1C | 69.6%
31 | COc1ccc2c(c1)C(C)Cc1c(ncnc1-n1cnc3ccccc31)N2C (stereo not given) | 27.3%
32 | Nc1ccc(S(=O)(=O)c2ccc(Cl)cc2)cc1 | 91.7%
33 | CC(=O)c1ccc(Nc2nc(NCCO)nc(Nc3ccc(Cl)cc3)n2)cc1 | 65.7%
34 | COc1ccc(Cl)cc1-n1nnc(-c2nc3ccccc3[nH]2)c1N | 63.2%
35 | COc1ccc(/C=C(/C#N)n2nnc3cccc(F)c32)cc1 | -5.27% (active)
36 | COc1cnc2c(c1)C(=O)c1c-2n(CCCBr)c(=O)c2cc([N+](=O)[O-])ccc12 | -15.8% (active)
37 | COc1ccccc1NC(=O)OCC#CCOC(=O)Nc1ccccc1OC | 92.6% and 89.9%
38 | CCCCC[C@H]1C/C=C2/C(=O)C=C[C@@H]2C/C=C\CCCC(=O)O[C@@H](CCCCC)C/C=C2/C(=O)C=C[C@@H]2C/C=C\CCCC(=O)O1 | -27.8% (active)
39 | O=C(CC(=O)c1ccccc1O)c1ccccc1 | 71.9%
40 | Cc1nn(C)c2ncnc(Nc3ccccc3Br)c12 | 107%
